Data published in PubChem BioAssay (Tox21).
Several values for one entry are separate records, joined by “and”; a condition that tells them apart may be missing. Equal entries are not always repeated. Results filed as inconclusive are left out. Entries that show only a call come without a potency. Some structures have more than one record in an assay (separate samples or runs), and their calls can disagree. Activity calls are given as the source filed them. Unless noted, calls follow the shape of the full dose curve.

Columns and labels:
[1] = Nuclear factor erythroid 2-related factor 2/antioxidant responsive element (Nrf2/ARE) small molecule agonists: qHTS cell viability counter screen in human keratinocytes (AID 1919968; active = well fitted curve in the direction sought with a large enough effect in the repeat runs; an effect the other way counts as inactive or inconclusive; also: nearly all actives have a fitted effect of over 55% in size; also: potency is read from the fitted curve at half-maximal effect)
Method in brief: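 Cells of the KeratinoSens line were plated at 1,500 per well and left for 5 h before compound transfer from DMSO stocks. After a 23 h incubation (37 C, 5% CO2), CellTiter-Fluor was added. Signal was taken as fluorescence intensity 1 h later.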

[2] = molecular target: KiSS-1 receptor (Homo sapiens) (UniProt Q969F8); assay: Human kisspeptin (KISS1R) small molecule agonists, calcium flux assay in KISS1R-HEK293 cells (AID 1920064; active = well fitted curve in the direction sought with a large enough effect in the repeat runs; an effect the other way counts as inactive or inconclusive)
Method in brief: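 Cell line: HEK293, stable human KISS1R. Dye loading 1 h at 37 C after 18 h culture. Read: kinetic fluorescence, 480/540 nm, 3 min at 1 s intervals.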

[3] = G protein-coupled receptor (GPCR) small molecule agonists, calcium flux assay: HEK293 wild type cell line counter screen (AID 1920065)
Method in brief: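 Tox21 10K compounds, 15 concentrations each in triplicate, pin-transferred in DMSO onto dye-loaded cells; kinetic read at 480/540 nm for 3 min, 1 s intervals.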

[4] = p53 small molecule agonists, cell-based qHTS assay with human liver microsomes (AID 1963577);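 also: p53 response element beta-lactamase reporter cells with liver microsomes plus NADPH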
Method in brief: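 Metabolically competent format: test substances, human liver microsomes and NADPH (both 0.5 mg/mL final) incubated with p53RE-bla cells 16 h at 37 C. Beta-lactamase reporter signal then quantified by fluorescence.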

[5] = p53 small molecule agonists, cell-based qHTS assay with rat liver microsomes (AID 1963578)
Method in brief: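 Each plate received p53RE-bla cells, then compound, then rat liver microsomes and NADPH (both 0.5 mg/mL final). Plates were held 16 h at 37 C, and beta-lactamase activity was detected with LiveBLAzer over 2 h.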

[6] = p53 small molecule agonists, cell-based qHTS assay with human liver microsomes: qHTS cell viability counter screen (AID 1963579); also: nearly all actives have a fitted effect of over 45% in size
Method in brief: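 Tox21 library compounds, delivered from DMSO stocks, were tested on p53RE-bla cells together with 0.5 mg/mL human liver microsomes and 0.5 mg/mL NADPH (final) over 16 h at 37 C; CellTiter-Glo luminescence served as the cytotoxicity measure.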

[7] = p53 small molecule agonists, cell-based qHTS assay with rat liver microsomes: qHTS cell viability counter screen (AID 1963580); also: nearly all actives have a fitted effect of over 45% in size
Method in brief: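 Cytotoxicity counter screen: intracellular ATP measured by CellTiter-Glo luminescence in the same wells as the beta-lactamase reporter read, on HCT-116 p53RE-bla cells exposed 16 h at 37 C to compounds with rat liver microsomes and NADPH, each 0.5 mg/mL final.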

[8] = p53 small molecule agonists, cell-based qHTS assay: qHTS cell viability counter screen (AID 1963581); also: nearly all actives have a fitted effect of over 45% in size
Method in brief: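 ATP content measured by luminescence in HCT-116 p53RE-bla cells treated 16 h at 37 C, same wells as the reporter screen.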

[9] = p53 small molecule agonists, cell-based qHTS assay (AID 1963582; active = well fitted activation curve with a large enough effect in the signal ratio in the repeat runs, not every such curve was filed as active; the % refers to the signal ratio)
Method in brief: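 16 h compound exposure (37 C) of p53 response element–bla cells, preceded by 5 h recovery at 37 C/5% CO2; read-out via LiveBLAzer B/G FRET substrate, 2 h RT, fluorescence intensity.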

[10] = molecular target: 5-hydroxytryptamine receptor 2A (Homo sapiens) (UniProt P28223); assay: 5-hydroxytryptamine receptor 2A (HTR2A) small molecule antagonists, cell-based qHTS assay (AID 1963586); also: nearly all actives have a fitted effect of over 45% in size
Method in brief: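 CHO cells stably expressing human HTR2A were plated for 18 h at 37 C, then loaded with calcium dye for 1 h. Compounds were preincubated 5 min at room temperature before DOI (4 nM solution) was added. Kinetic fluorescence was read for 3 min.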

[11] = molecular target: 5-hydroxytryptamine receptor 2A (Homo sapiens) (UniProt P28223); assay: 5-hydroxytryptamine receptor 2A (HTR2A) small molecule agonists, cell-based qHTS assay (AID 1963587); also: nearly all actives have a fitted effect of over 30% in size
Method in brief: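 CHO cells stably expressing human HTR2A, plated 18 h, loaded with calcium dye 1 h at 37 C. Agonist mode: compounds added and intracellular calcium fluorescence recorded kinetically for 2 min at 1 sec intervals.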

[12] = molecular target: Muscarinic acetylcholine receptor M1 (Homo sapiens) (UniProt P11229); assay: Cholinergic receptor muscarinic 1 (CHRM1) small molecule antagonists, cell-based qHTS assay (AID 1963588); also: nearly all actives have a fitted effect of over 40% in size
Method in brief: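 Compounds were tested at 15 concentrations in three independent runs. Dye-loaded CHRM1-CHO cells were exposed 5 min at room temperature before stimulation by acetylcholine added at 50nM. Intracellular calcium was read kinetically on FDSS for 3 min.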

[13] = molecular target: Muscarinic acetylcholine receptor M1 (Homo sapiens) (UniProt P11229); assay: Cholinergic receptor muscarinic 1 (CHRM1) small molecule agonists, cell-based qHTS assay (AID 1963589); also: nearly all actives have a fitted effect of over 35% in size
Method in brief: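 Homogeneous fluorescence calcium flux, agonist mode. Human M1-expressing CHO cells; compound dosed at 15 concentrations, three independent runs; signal sampled every 1 sec.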

[14] = cAMP Responsive Elements (CRE) small molecule agonists, cell-based qHTS assay (AID 1963590)
Method in brief: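 HEK 293T cells stably bearing CRE-bla were plated at 2,000 cells per well and rested 18 h. Compounds, positive controls or DMSO were added for 3 h at 37 C. LiveBLAzer B/G substrate was then loaded for 2 h at room temperature.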

[15] = cAMP Responsive Elements (CRE) small molecule antagonists, cell-based qHTS assay (AID 1963591; active = well fitted inhibition curve with a large enough effect in the signal ratio in the repeat runs, not every such curve was filed as active; the % refers to the signal ratio)
Method in brief: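 First, CRE-bla HEK293T cells settled 18 h at 37 C. Next, compound and 0.25 uM final NKH477 were applied for 3 h. Last, LiveBLAzer B/G substrate was loaded for 2 h at room temperature.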

[16] = molecular target: Beta-2 adrenergic receptor (Homo sapiens) (UniProt P07550); assay: Adrenergic beta2 receptor (ADRB2) small molecule antagonists, cell-based qHTS assay (AID 1963592); also: nearly all actives have a fitted effect of over 50% in size; also: potency is read from the fitted curve at half-maximal effect
Method in brief: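 Assay format: CHO-ADRB2 cells, 18-20hr seeding at 37C/5% CO2, then compound plus 1nM isoproterenol agonist mix for 0.5hr RT. Homogeneous time-resolved fluorescence cAMP detection after 1hr, expressed as 665/615 nm ratio.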

[17] = molecular target: Beta-2 adrenergic receptor (Homo sapiens) (UniProt P07550); assay: Adrenergic beta2 receptor (ADRB2) small molecule agonists, cell-based qHTS assay (AID 1963593);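 also: CHO cells stably overexpressing human ADRB2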
Method in brief: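 CHO cells stably over-expressing ADRB2 were plated overnight at 37C, then dosed with compounds plus a stimulation mix containing 100uM IBMX and 25uM Ro-20-1724 for 0.5hr at room temperature. cAMP was measured by HTRF competition, 1hr.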

[18] = molecular target: D(2) dopamine receptor (Homo sapiens) (UniProt P14416); assay: Dopamine D2 receptor (DRD2) small molecule agonists, cell-based qHTS assay (AID 1963594); also: nearly all actives have a fitted effect of over 35% in size
Method in brief: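 HEK293 cells stably expressing human DRD2, pre-treated with PDE inhibitor Ro20-1724 (0.1 mM final) and compound 10 min at room temperature, then stimulated with NKH477 (200nM […]) for 30 min. cAMP read by HTRF (665/620 nm).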

[19] = molecular target: D(2) dopamine receptor (Homo sapiens) (UniProt P14416); assay: Dopamine D2 receptor (DRD2) small molecule antagonists, cell-based qHTS assay (AID 1963595; active = well fitted inhibition curve with a large enough effect in the signal ratio in the repeat runs, with a control signal flat; the % refers to the signal ratio)
Method in brief: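 In this cell-based antagonist screen, compounds act for 10 min at room temperature before a 30 min challenge with 12 nM quinpirole and 200 nM NKH477. cAMP is quantified by HTRF competition in DRD2-HEK293 cells containing 0.1 mM Ro20-1724.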

[20] = molecular target: Gonadotropin-releasing hormone receptor (Homo sapiens) (UniProt P30968); assay: Human gonadotropin-releasing hormone receptor (GnRHR) small molecule agonists, calcium flux assay in GnRHR-HEK293 cells (AID 1920063); also: nearly all actives have a fitted effect of over 35% in size
Method in brief: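 Compounds dissolved in DMSO are pin-transferred onto dye-loaded GnRHR-HEK293 cells, which were seeded 18 h before at 37 C/5% CO2. Calcium signal is read as fluorescence intensity at 1 s intervals for 3 min.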

Chain of Beta-2 adrenergic receptor (Homo sapiens) (P07550 whole entry, looked up): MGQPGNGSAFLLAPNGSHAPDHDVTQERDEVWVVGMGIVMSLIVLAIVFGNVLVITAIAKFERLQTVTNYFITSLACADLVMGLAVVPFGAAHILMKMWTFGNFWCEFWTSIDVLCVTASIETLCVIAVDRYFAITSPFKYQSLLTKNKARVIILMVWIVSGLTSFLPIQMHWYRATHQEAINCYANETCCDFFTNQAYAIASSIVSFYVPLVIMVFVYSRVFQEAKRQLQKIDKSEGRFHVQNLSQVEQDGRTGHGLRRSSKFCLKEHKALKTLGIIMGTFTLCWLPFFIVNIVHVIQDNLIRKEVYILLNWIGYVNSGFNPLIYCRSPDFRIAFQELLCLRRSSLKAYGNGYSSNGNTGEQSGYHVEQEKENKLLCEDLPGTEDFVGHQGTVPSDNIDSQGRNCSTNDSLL
Chain of Muscarinic acetylcholine receptor M1 (Homo sapiens) (P11229 whole entry, looked up): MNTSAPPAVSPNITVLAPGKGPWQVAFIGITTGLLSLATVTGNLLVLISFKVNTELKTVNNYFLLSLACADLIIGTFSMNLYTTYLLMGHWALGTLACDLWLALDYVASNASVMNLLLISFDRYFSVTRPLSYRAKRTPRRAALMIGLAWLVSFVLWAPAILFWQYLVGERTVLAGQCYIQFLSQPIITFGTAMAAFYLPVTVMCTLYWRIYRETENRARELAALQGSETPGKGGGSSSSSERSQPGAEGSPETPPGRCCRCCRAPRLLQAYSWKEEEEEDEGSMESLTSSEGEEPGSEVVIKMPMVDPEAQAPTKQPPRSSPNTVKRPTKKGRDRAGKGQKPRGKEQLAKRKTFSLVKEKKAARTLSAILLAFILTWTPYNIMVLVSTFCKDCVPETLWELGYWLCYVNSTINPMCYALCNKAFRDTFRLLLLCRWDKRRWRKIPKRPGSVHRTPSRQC
Chain of KiSS-1 receptor (Homo sapiens) (Q969F8 whole entry, looked up): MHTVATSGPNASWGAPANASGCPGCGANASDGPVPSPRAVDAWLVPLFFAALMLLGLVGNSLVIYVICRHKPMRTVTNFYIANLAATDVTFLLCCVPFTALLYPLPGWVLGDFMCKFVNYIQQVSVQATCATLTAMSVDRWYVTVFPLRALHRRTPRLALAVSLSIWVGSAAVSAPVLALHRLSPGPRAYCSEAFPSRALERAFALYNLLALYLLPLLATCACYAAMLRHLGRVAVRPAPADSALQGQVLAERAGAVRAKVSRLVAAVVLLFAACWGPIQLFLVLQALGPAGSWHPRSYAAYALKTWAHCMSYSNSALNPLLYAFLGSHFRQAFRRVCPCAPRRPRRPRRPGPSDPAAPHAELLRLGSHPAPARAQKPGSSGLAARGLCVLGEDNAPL
Chain of D(2) dopamine receptor (Homo sapiens) (P14416 whole entry, looked up): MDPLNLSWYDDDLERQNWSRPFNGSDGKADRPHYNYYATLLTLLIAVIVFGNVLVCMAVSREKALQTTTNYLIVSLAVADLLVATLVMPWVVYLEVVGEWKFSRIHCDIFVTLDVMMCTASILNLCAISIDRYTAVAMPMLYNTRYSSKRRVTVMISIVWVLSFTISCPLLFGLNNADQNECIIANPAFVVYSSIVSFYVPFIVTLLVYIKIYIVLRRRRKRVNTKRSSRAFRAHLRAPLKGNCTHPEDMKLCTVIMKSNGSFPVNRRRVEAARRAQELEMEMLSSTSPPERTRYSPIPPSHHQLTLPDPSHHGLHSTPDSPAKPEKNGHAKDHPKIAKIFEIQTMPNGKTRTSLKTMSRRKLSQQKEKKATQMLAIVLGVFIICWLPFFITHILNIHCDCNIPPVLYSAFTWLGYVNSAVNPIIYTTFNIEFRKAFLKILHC
Chain of Gonadotropin-releasing hormone receptor (Homo sapiens) (P30968 whole entry, looked up): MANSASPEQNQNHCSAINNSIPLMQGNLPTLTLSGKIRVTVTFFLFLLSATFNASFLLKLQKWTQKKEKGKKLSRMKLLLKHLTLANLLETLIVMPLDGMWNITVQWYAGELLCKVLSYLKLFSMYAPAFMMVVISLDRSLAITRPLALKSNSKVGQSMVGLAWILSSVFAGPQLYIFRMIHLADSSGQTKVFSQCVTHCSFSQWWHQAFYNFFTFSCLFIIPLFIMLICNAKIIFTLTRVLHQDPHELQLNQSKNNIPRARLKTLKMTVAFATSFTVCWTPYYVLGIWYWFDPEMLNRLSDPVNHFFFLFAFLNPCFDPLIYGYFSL
Chain of 5-hydroxytryptamine receptor 2A (Homo sapiens) (P28223 whole entry, looked up): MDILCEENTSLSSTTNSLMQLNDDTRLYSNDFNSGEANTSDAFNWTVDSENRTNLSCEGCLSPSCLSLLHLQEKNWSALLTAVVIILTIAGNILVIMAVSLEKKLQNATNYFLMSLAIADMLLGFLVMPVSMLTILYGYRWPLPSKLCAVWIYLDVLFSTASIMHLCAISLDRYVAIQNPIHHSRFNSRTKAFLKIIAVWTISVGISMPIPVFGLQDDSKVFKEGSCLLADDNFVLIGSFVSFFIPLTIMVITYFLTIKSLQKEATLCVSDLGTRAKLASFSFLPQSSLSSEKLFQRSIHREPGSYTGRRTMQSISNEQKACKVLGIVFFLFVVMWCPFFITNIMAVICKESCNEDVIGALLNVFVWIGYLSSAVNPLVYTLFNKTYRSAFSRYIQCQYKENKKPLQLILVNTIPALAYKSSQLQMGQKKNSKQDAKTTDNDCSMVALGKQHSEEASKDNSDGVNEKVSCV

Structure (SMILES) | Potency [1] | Potency [2] | Potency [3] | Potency [4] | Potency [5] | Potency [6] | Potency [7] | Potency [8] | Potency [9] | Potency [10] | Potency [11] | Potency [12] | Potency [13] | Potency [14] | Potency [15] | Potency [16] | Potency [17] | Potency [18] | Potency [19] | Potency [20]
C[Si](C)(C)O[Si](C)(C)C | inactive | inactive | inactive | inactive | inactive | inactive | inactive | inactive | inactive | inactive | inactive | inactive | inactive | inactive | inactive | inactive | inactive | inactive | inactive | –
c1cc(-c2ccncc2)ccn1 | inactive | – | inactive | inactive | inactive | inactive | inactive | inactive | inactive | – | inactive | inactive | inactive | inactive | inactive | inactive | inactive | inactive | inactive | inactive
O=C1c2c(O)cccc2Cc2cccc(O)c21 | inactive | – | inactive | inactive | inactive | inactive | inactive | inactive | inactive | inactive | inactive | inactive | inactive | inactive | inactive | inactive | inactive | inactive | inactive | inactive
COC(=O)CCC(=O)OC | inactive | – | inactive | inactive | inactive | inactive | inactive | inactive | inactive | inactive | inactive | inactive | inactive | inactive | inactive | inactive | inactive | inactive | inactive | inactive
COC(=O)[C@H]1[C@H]2C[C@@H]3c4[nH]c5cc(OC)ccc5c4CCN3C[C@H]2C[C@@H](OC(=O)c2cc(OC)c(OC)c(OC)c2)[C@@H]1OC | 48.5 µM (active) and inactive | – | inactive | – | – | inactive | inactive | inactive | inactive | – | – | – | – | – | – | 54.4 µM (active) and 19.9 µM (active) and inactive | – | – | inactive | inactive
C[C@]12CC[C@@H]3c4ccc(O)cc4CC[C@H]3[C@@H]1CC[C@@H]2O | inactive | – | inactive | inactive | – | inactive | – | – | inactive | – | – | – | – | inactive | inactive | – | – | inactive | inactive | inactive
O=C(Nc1ccccc1SSc1ccccc1NC(=O)c1ccccc1)c1ccccc1 | 6.14 µM (active) and 6.11 µM (active) | – | inactive | inactive | – | inactive | inactive | inactive | inactive | inactive | inactive | inactive | inactive | – | – | inactive | inactive | inactive | inactive | inactive
COC(=O)c1cccc(C(=O)OC)c1 | inactive | inactive | inactive | inactive | inactive | inactive | inactive | inactive | inactive | inactive | inactive | inactive | inactive | inactive | inactive | inactive and 15.4 µM (active) | inactive | inactive | inactive | –
